The text below walks through data of PubChem BioAssay (NCATS).

A number with no mark means an inactive call. Results filed as inconclusive are left out. The source made the active and inactive calls. Unless noted, calls come from the whole dose curve; as a rule, active = well fitted curve in either direction with a large enough effect (not every such curve was filed as active); inconclusive = small, poorly fitted or top-dose-only effect, or another doubt; inactive = flat fitted curve, though single readings scatter.

Experiment [1] is described as follows: AP1 Signaling Pathway (AID 357).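 Note: ME-180 reporter cells stimulated with EGF at its EC50 level; % is set by controls: 0 for no effect and ±100 for the full control effect.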 Conditions: ME-180 AP-1-bla reporter, EGF-induced, beta-lactamase ratio, 5 h; at 17.2 µM (top of the series) unless noted. Put shortly:
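Cells are seeded overnight, exposed to compound titrations and an EC50 level of EGF for 5 hours at 37 °C, then loaded with CCF4 dye for 2.5 hours. Beta-lactamase activity under the AP-1 element is read as a blue/green ratio.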

Experiment [2] can be described thus: NFAT Signaling Pathway (AID 444).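 Note: carbachol stimulus at about its EC50 of 1 µM final; % is set by controls: 0 for no effect and ±100 for the full control effect.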 Conditions: Jurkat NFAT-bla M1, carbachol, beta-lactamase ratio, 5 h; at 17.2 µM (top of the series) unless noted. Put shortly: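 Jurkat cells with NFAT-driven β-lactamase reporter and co-expressed M1 receptor, stimulated with carbachol (final 1 uM, ~EC50), compound titration, 5 h at 37 °C. CCF4 loaded 1 h at RT; 460/530 nm ratio gave %activity and AC50.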

A short description of experiment [3]: Stat Signaling Pathway (AID 446).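 Note: ME-180 cervical cancer cells given 40 pM IL-6 alongside compound; SIE-controlled beta-lactamase reporter measured as 460/530 nm FRET emission ratio; % is set by controls: 0 for no effect and ±100 for the full control effect.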 Conditions: ME-180 SIE beta-lactamase reporter, IL-6 stimulated, 5 h; at 17.2 µM (top of the series) unless noted. Put shortly:
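ME-180 cells carrying a SIE-driven beta-lactamase reporter are stimulated with 40 pM IL-6 for 5 h at 37C in the presence of compound. The 460/530 nm FRET substrate ratio is read after 2.5 h at RT. Data are normalised to 300 pM IL-6 and to 125 nM JAK inhibitor controls.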

Experiment [4] addresses Glucocorticoid receptor (Homo sapiens) (UniProt P04150). The experiment is described as follows: GR-GFP Redistribution (AID 450;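 active = compounds whose dose series gives a full or clear partial fitted curve of increased nuclear translocation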; note: potency is the fitted concentration of half-maximal effect).
Experiment [5] in a line: qHTS Assay for Identification of Small Molecule Agonists for Hypoxia Response Element Signaling Pathway (AID 914; active = well fitted activation curve with a large enough effect in the signal ratio, with a control signal flat, not every such curve was filed as active; the % refers to the signal ratio; note: % of control where 0% means no effect). Conditions: ME-180 (cervical carcinoma) HRE-bla reporter, beta-lactamase ratio, CoCl2, 17 h; activation: active compounds read high. In outline: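 A beta-lactamase reporter under hypoxia response element control in ME-180 cells served as the system. Compound titrations plus EC50 CoCl2 ran 17 h at 37 degrees Celsius; AC50 values were fitted from %Activity.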
On the technique in general: In qHTS, concentration-response curves come from the screen itself.

The target of experiment [6] is 3',5'-cyclic-AMP phosphodiesterase 4B (Homo sapiens) (UniProt Q07343). Put plainly: qHTS Assay for Inhibitors of PDE-IV (AID 607; active = well fitted activation curve with a large enough effect in the main read-out, with a control signal flat, not every such curve was filed as active; note: % of control where 0% means no effect). Put shortly:
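HEK293 ACTOne cells with CNG channel (1000/well), endogenous PDE4; membrane potential dye, compounds up to 22.9 uM final. Fluorescence Ex 535/Em 590; RO 20-1724 (100 uM final) as reference.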

In experiment [7] the target is Guanine nucleotide-binding protein G(i) subunit alpha-1 (Homo sapiens) (UniProt P63096). The experiment is described as follows: qHTS Assay for Inhibitors of RGS12 GoLoco Motif Activity (Green Fluorophore) (AID 879; active = well fitted curve in the direction sought with a large enough effect; an effect the other way counts as inactive or inconclusive;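 note: 0% = labeled peptide with Gαi1 and full inhibition = labeled peptide alone without protein; negative values mean loss of peptide binding seen as reduced polarization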). In outline: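 Fluorescence polarization assay: 50 nM Gαi1 with 10 nM FITC-labeled RGS12 GoLoco peptide in 10 mM Tris pH 7.5, 150 mM NaCl, 0.1 mM GDP, 0.05% NP40, 10 min at room temperature with compound.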
Sequence of Guanine nucleotide-binding protein G(i) subunit alpha-1 (Homo sapiens) (P63096 whole entry, looked up): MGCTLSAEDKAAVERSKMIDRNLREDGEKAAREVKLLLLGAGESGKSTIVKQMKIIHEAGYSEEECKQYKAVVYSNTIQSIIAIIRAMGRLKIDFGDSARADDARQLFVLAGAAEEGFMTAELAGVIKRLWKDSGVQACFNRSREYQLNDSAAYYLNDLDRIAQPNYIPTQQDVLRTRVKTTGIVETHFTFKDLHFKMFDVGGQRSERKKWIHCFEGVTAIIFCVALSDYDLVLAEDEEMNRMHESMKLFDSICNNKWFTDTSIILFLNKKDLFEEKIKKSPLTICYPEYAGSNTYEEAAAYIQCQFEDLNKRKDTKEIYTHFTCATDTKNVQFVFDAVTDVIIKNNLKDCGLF

Experiment [8] is described as follows: qHTS Assay for Identification of Small Molecule Agonists for Thrombopoietin (TPO) Signaling Pathway (AID 917; active = well fitted curve in the direction sought with a large enough effect; an effect the other way counts as inactive or inconclusive; note: % is set by controls: 0 for no effect and ±100 for the full control effect). In outline: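 We measured Glycoprotein IIb promoter–luciferase output in IL-3-starved Ba/F3 murine cells expressing the human TPO receptor after 24 hrs at 37 C with compounds and 26 pM TPO.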
The target of experiment [9] is Muscarinic acetylcholine receptor M1 (Rattus norvegicus) (UniProt P08482). The experiment is described as follows: qHTS Assay for Antagonists of Acetylcholine Muscarinic M1 Receptor: Measurement of IP-One Response (AID 944; active = well fitted curve in the direction sought with a large enough effect; an effect the other way counts as inactive or inconclusive; note: nearly all actives have a fitted effect of over 75% in size). In outline:
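M1-CHO (rat), 2000 cells/well, overnight recovery; cpd 10 min; carbachol EC80 (200 nM), 30 min, HEPES buffer + 50 mM LiCl pH 7.4; IP-One HTRF, Ex 337, Em 620/665 nm.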

For experiment [10], the target named is Pyruvate kinase (Leishmania mexicana) (UniProt Q27686). The experiment is described as follows: qHTS Validation Assay for Inhibitors of Leishmania Mexicana Pyruvate Kinase (AID 945; active = well fitted curve in the direction sought with a large enough effect; an effect the other way counts as inactive or inconclusive;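 note: 0% = DMSO only neutral control wells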). In outline:
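Compounds are tested as eight-point concentration series. Reactions contain 0.2 nM LmPYK E451W, 0.5 mM PEP, 0.1 mM ADP, 7 mM MgCl2 and 50 mM KCl at pH 7.2, run 1 h at room temperature, then read by PKLight luminescence.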

In experiment [11] the target is Pyruvate kinase PKM (Homo sapiens) (UniProt P14618). The experiment is described as follows: qHTS Assay for Activators of Human Muscle Pyruvate Kinase (AID 954; active = well fitted curve in the direction sought with a large enough effect, not every such curve was filed as active;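 note: 0% = uninhibited enzyme and -100% = no enzyme or full thiadiazolimine inhibition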). Put shortly:
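Purified human PKM2 (0.1 nM) with 0.5 mM PEP (Km) and 0.1 mM ADP in 50 mM imidazole pH 7.2, KCl, MgCl2, 1 h at room temperature; ATP formed read by coupled luciferase luminescence. Normalized to no-enzyme/110 uM thiadiazolimine inhibition; 0.3 nM enzyme column for activation.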

For experiment [12], the target named is Alpha-galactosidase A (Homo sapiens) (UniProt P06280). The experiment is described as follows: Counterscreen for Glucocerebrosidase Inhibitors: qHTS Assay for Human alpha-Galactosidase at pH 4.5 (AID 992; active = well fitted curve in the direction sought with a large enough effect; an effect the other way counts as inactive or inconclusive; note: 0% is about no effect). Put shortly:
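Human enzyme (2 nM) with 80 uM 4-methylumbelliferyl alpha-D-galactopyranoside in 50 mM citric acid, 0.005% Tween-20, pH 4.5, 20 min at room temperature. Compounds 0.7 nM–77 uM; fluorescence Ex 365/Em 440 after pH 10 stop; AC50 from Hill fits.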

Experiment [13] deals with alpha-glucosidase (Oryza sativa, rice) (UniProt Q653V4). Put plainly: Counterscreen for Glucocerebrosidase Inhibitors: qHTS Assay for Rice alpha-Glucosidase at pH 5.0 (AID 997; active = well fitted curve in the direction sought with a large enough effect; an effect the other way counts as inactive or inconclusive;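 note: 0% = full activity with enzyme and -100% = basal without enzyme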). In outline: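 Rice alpha-glucosidase (4 nM final) with 400 uM 4-methylumbelliferyl-alpha-D-glucopyranoside in citrate buffer pH 5.0, 20 min at room temperature, stopped at pH 10; fluorescence 365/440 nm, compounds 0.7 nM–77 uM, AC50 from Hill fits.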
On the technique in general: A counterscreen serves to expose hits that act by an unwanted route or on another target.

Sequence of Glucocorticoid receptor (Homo sapiens) (P04150 whole entry, looked up): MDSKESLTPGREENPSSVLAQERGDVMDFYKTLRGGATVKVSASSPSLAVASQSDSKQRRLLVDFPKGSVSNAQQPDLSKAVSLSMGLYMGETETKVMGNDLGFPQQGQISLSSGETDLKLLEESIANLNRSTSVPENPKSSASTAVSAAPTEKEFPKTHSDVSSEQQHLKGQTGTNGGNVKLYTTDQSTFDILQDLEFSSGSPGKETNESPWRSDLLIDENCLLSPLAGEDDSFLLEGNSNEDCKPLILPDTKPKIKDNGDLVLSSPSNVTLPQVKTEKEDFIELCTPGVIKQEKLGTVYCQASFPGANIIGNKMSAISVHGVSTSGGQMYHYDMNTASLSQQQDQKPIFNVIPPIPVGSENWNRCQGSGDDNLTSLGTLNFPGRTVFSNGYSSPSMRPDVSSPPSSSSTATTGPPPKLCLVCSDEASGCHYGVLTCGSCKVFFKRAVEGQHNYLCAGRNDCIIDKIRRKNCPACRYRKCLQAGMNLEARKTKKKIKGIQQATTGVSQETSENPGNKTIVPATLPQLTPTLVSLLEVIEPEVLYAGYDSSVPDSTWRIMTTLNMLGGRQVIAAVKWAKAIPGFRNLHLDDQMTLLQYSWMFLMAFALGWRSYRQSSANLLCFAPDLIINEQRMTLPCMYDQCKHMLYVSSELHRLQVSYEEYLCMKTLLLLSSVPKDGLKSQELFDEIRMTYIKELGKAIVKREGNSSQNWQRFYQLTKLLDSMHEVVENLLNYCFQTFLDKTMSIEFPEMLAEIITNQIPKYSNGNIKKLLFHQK
Sequence of Pyruvate kinase PKM (Homo sapiens) (P14618 whole entry, looked up): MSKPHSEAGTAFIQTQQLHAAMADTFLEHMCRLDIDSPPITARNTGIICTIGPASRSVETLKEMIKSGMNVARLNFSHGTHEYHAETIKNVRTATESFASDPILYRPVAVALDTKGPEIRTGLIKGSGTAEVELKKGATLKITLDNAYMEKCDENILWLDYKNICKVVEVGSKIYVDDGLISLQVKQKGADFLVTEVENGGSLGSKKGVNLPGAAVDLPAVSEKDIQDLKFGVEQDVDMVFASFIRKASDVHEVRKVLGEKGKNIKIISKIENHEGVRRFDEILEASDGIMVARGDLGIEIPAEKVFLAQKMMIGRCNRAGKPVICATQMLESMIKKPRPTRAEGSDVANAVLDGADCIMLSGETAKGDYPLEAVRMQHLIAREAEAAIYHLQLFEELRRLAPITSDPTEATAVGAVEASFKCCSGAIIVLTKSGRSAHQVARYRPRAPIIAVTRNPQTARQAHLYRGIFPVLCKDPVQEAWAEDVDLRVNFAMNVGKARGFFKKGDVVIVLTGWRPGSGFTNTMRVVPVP
Sequence of 3',5'-cyclic-AMP phosphodiesterase 4B (Homo sapiens) (Q07343 whole entry, looked up): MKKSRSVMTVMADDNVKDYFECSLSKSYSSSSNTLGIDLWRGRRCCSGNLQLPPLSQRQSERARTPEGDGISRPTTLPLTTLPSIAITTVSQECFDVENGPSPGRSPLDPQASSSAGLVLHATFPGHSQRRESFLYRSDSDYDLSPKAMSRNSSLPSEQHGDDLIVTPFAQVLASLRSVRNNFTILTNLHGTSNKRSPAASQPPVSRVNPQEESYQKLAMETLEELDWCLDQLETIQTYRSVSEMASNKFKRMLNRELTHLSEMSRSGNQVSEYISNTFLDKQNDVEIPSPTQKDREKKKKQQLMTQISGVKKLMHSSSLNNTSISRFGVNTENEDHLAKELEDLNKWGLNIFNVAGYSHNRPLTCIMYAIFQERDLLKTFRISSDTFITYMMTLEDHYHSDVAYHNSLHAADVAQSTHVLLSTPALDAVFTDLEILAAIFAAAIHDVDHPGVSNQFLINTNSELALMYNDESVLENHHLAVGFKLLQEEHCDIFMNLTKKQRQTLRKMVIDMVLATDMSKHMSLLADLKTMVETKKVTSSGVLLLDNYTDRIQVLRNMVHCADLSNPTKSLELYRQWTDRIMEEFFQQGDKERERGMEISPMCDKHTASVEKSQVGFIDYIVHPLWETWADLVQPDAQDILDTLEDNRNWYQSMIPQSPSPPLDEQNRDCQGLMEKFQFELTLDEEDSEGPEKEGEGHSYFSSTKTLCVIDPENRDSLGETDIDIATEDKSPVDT
Sequence of Alpha-galactosidase A (Homo sapiens) (P06280 whole entry, looked up): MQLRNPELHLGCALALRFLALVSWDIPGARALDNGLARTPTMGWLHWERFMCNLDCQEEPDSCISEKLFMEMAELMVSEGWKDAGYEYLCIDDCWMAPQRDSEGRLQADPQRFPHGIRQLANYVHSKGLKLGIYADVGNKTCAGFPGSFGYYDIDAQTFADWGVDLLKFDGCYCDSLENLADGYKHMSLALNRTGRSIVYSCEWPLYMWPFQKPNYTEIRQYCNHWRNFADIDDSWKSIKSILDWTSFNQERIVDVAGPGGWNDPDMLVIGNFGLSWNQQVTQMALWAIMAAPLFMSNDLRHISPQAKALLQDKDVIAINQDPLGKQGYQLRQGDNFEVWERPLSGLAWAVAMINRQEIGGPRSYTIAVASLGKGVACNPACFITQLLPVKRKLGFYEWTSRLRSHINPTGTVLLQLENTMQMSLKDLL
Sequence of Pyruvate kinase (Leishmania mexicana) (Q27686 2-499 E452W): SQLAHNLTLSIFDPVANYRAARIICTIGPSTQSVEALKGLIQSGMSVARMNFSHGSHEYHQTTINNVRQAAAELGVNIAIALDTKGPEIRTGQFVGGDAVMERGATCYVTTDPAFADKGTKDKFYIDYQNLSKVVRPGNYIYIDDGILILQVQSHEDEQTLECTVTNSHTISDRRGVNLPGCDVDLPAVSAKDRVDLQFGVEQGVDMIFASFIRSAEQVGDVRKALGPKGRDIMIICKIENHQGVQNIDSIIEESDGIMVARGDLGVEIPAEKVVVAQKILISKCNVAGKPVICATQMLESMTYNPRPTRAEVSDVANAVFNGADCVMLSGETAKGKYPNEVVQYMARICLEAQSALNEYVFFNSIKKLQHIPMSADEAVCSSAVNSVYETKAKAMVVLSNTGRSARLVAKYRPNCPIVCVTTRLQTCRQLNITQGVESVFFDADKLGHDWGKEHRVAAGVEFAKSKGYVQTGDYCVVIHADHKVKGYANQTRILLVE
Sequence of Muscarinic acetylcholine receptor M1 (Rattus norvegicus) (P08482 whole entry, looked up): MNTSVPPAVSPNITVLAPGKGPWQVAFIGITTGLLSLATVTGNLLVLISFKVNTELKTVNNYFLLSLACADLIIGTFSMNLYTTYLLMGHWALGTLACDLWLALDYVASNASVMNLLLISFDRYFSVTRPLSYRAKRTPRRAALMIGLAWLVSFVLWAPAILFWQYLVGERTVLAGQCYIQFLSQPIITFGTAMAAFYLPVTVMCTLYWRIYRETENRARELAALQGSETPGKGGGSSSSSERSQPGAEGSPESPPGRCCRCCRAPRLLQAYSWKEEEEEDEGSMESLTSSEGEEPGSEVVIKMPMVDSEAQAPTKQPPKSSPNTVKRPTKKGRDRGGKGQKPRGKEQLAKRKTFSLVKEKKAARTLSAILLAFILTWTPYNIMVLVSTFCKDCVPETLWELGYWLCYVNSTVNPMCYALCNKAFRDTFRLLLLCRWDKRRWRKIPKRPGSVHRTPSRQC

Take `CCOc1ccc(CSC(CC(=O)O)C(=O)O)cc1` (centres undefined): the values for the activity change, negative = inhibition in experiment [1] and in experiment [2] were -0.441% and -5.85%, respectively. Besides, the activity, negative = inhibition in experiment [3] was 11.1%. In addition, the Potency in [4] was > 20.6 µM. Further, in experiment [5], the activation was 14.8%.
`O=C(Cc1ccccc1)Nc1cccc(-c2nnc(-c3ccco3)o2)c1`: the activity change, negative = inhibition was -23.3% in experiment [1] and 11.7% in [2]. Further, the Potency in experiment [4] is > 20.6 µM.
Regarding `CCOC(=O)C(c1ccccc1)N1CCN(c2ccc(OC)cc2)CC1` (centres undefined), the activity change, negative = inhibition is -19.8% in experiment [1] and 19.4% in experiment [2]. Besides, the activity, negative = inhibition in experiment [3] is 4.69%. The Potency in [4] was > 20.6 µM. The activation in experiment [5] was -13.4%.
As to `CCN1CCC[C@@H]1CNC(=O)c1c(O)c(Cl)cc(Cl)c1OC`, the activity change, negative = inhibition in experiment [1] was 10.6% [at 38 µM]; in experiment [2], 2.12% [at 38 µM]. Moreover, the activity, negative = inhibition in [3] is -20.4% [at 38 µM]. The Potency result in experiment [6], in [8], in [9] and in experiment [10] was “inactive” each time. Further, the compound was called inactive in experiment [7], in experiment [11], in experiment [12] and in experiment [13].
Consider `CN1[C@@H]2CC(OC(=O)[C@@H](CO)c3ccccc3)C[C@H]1[C@H]1O[C@H]12` (some centres undefined), for which the activity change, negative = inhibition in experiment [1] was 4.86% [at 38 µM]; in experiment [2], -57.6% [at 38 µM] (active). In addition, the activity, negative = inhibition in experiment [3] is 13.4% [at 38 µM]. The Potency entry in experiment [6], in experiment [8] and in experiment [10] was “inactive” throughout. The outcome in experiment [11], in experiment [12] and in experiment [13] was inactive.
For the compound `O=C(CSc1nnc(-c2ccco2)c(-c2ccco2)n1)Nc1ccccc1`, the values for the activity change, negative = inhibition in experiment [1] and in experiment [2] were 3.29% and -3.07%, respectively. Further, the activity, negative = inhibition in experiment [3] was -9.01%. Also, the Potency in experiment [4] was > 20.6 µM. In experiment [5], the activation is -14.8%.
`COc1cc(-c2nn3c(COc4ccccc4)nnc3s2)cc(OC)c1OC`: the activity change, negative = inhibition was 0.0695% in experiment [1] and 11.1% in [2]. The Potency in experiment [4] is > 20.6 µM.
Take `Cc1cc(=O)oc(C)c1C(=O)Nc1cccc2nonc12`: the activity change, negative = inhibition was -1.38% in experiment [1] and 11.1% in experiment [2]. Also, the activity, negative = inhibition in experiment [3] was -0.713%. Further, in experiment [4], the Potency is > 20.6 µM. The activation in experiment [5] was 1.4%.
The matching figures for `CCCOc1ccc(Cn2c(O)cc(=O)[nH]c2=O)cc1`: -5.5%, 7.39%, -0.906%, > 20.6 µM and 16.1%.
The matching figures for `CCOc1cccc(N2C(=O)CC(N(CCc3ccc(OC)c(OC)c3)C(=O)CC)C2=O)c1` (centres undefined): -28.7%, 0.637%, 3.67%, > 20.6 µM and 11%.
With `c1coc(-c2nc3nc4ccccc4nc3n2-c2ccc3c(c2)OCCO3)c1`, the results for the activity change, negative = inhibition in experiment [1] and in experiment [2] were -28.6% and 21.1%, respectively. In addition, the Potency in [4] is > 20.6 µM.
In the case of `Cc1cc(C)n(C(=O)CNC(=O)c2ccc3c(c2)OCCO3)n1`, the activity change, negative = inhibition was -0.109% in experiment [1] and -6.13% in experiment [2]. The activity, negative = inhibition in experiment [3] was 7.28%. Besides, the Potency in experiment [4] is > 20.6 µM. Besides, the activation in experiment [5] is -10.8%.
The matching figures for `CCOc1ccc(/C(O)=C2/C(=O)C(=O)N(CCN(CC)CC)C2c2ccco2)cc1` (centres undefined): -1.27%, -3.29%, 6.33%, > 20.6 µM and -14.8%.
